For 18 compounds, growth inhibition, inhibition and outcome results are on record in PubChem BioAssay.

Assay [1] can be described thus: antimalarial activity against Dd2 strain (AID 2302;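 active = growth inhibition above 50% at the single 2 µM test dose, taken to imply half-maximal potency below 2 µM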;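 also: 0% = DMSO untreated growth and 100% = chloroquine plus artemisinin killed control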). The settings on record: P. falciparum Dd2 in RBCs, LDH growth readout, 72 h; at 2 µM; stronger effect = higher value.
Assay [2] in a line: human hepatoma cell viability loss – ATP luminescence, cytotoxicity control for P. falciparum antimalarial project, primary screen (AID 2303;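 active = inhibition above 50%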;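 also: 0% = DMSO wells and 100% = digitonin-killed cells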). The settings on record: HepG2 viability, 24-48 h, at 10 µM, stronger effect = higher value.
The target in assay [3] is L-lactate dehydrogenase (Plasmodium falciparum (isolate CDC / Honduras)) (UniProt Q27743). Put plainly: PfLDH activity inhibition – cell lysate, 3D7 strain, counter-screen for P. falciparum growth inhibition project (AID 2304).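 Also: 0% = vehicle and 100% = reference inhibitor.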 The following applies: P. falciparum 3D7 crude extract, LDH APAD/NBT absorbance; at 2 µM; stronger effect = higher value.
Assay [4] is described as follows: inhibition of 3D7 malaria parasite growth – strain 3D7 (AID 2306).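 Also: 0% = DMSO wells and 100% = chloroquine plus artemisinin control wells.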 The following applies: P. falciparum 3D7 erythrocytic growth, LDH absorbance, 72 h; at 2 µM; stronger effect = higher value.
The target in assay [5] is Calcium-dependent protein kinase 1 (Plasmodium falciparum (isolate 3D7)) (UniProt P62344). Put plainly: PfCDPK1 kinase inhibitors, biochemical, TCAMS library (AID 1159585; cut-off not given, nearly all actives have IC50 up to about 0.98 µM;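 also: inhibitors leave more ATP so luminescence rises with inhibition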). The settings on record: recombinant PfCDPK1, Kinase-Glo ATP depletion luminescence.
Assay [6] has as its target Plasmodium falciparum protein kinase 6 (PK6, PF3D7_1337100) (UniProt Q8IDW1). Put plainly: PfPK6 kinase inhibitors, biochemical, TCAMS library (AID 1159586). The following applies: recombinant PfPK6, Kinase-Glo ATP depletion luminescence.
Assay [7] has as its target Protein kinase 7 (PK7), Plasmodium falciparum 3D7 (PF3D7_0213400) (UniProt Q7YTF7). Put plainly: inhibition of Plasmodium PK7 catalytic activity – biochemical, TCAMS antimalarial set, Kinase-Glo luminescence (AID 1159587). The settings on record: recombinant PfPK7, Kinase-Glo ATP depletion luminescence.
In assay [8] the target is Calcium-dependent protein kinase 4 (Plasmodium falciparum (isolate 3D7)) (UniProt Q8IBS5). Put plainly: PfCDPK4 kinase inhibitors, biochemical, TCAMS library (AID 1159588; cut-off not given, nearly all actives have IC50 up to about 0.91 µM). The following applies: recombinant PfCDPK4, Kinase-Glo ATP depletion luminescence.

Molecules are shown by their SMILES. Unmarked numbers belong to inactive results. For part of these data: Measured potencies and affinities stand elsewhere. Activity calls are given as the source filed them. Unless noted, no rule for the calls is given here.

Sequence of Calcium-dependent protein kinase 1 (Plasmodium falciparum (isolate 3D7)) (P62344 whole entry, looked up): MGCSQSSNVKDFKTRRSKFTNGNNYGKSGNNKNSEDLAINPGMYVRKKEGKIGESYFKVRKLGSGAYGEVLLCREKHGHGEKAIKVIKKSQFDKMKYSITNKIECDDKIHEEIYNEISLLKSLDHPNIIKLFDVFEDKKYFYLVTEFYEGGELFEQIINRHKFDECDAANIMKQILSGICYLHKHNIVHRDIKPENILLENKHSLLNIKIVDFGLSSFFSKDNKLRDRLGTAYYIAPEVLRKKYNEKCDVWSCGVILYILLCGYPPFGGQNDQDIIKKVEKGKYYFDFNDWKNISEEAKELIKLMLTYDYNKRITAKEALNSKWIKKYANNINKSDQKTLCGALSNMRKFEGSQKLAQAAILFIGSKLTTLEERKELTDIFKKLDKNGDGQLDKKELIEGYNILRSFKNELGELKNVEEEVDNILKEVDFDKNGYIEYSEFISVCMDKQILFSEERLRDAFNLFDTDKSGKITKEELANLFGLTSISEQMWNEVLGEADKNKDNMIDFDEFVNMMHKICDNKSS
Sequence of Protein kinase 7 (PK7), Plasmodium falciparum 3D7 (PF3D7_0213400) (Q7YTF7 1-343): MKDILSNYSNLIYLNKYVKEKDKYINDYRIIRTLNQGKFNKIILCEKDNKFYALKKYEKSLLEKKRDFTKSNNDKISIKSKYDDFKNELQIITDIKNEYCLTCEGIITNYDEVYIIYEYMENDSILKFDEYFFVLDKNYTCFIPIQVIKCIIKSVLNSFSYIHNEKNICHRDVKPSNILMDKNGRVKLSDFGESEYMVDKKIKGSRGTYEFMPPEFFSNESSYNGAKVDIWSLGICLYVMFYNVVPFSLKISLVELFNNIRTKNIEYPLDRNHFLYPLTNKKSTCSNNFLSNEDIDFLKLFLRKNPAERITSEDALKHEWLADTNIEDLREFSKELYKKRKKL
Sequence of Plasmodium falciparum protein kinase 6 (PK6, PF3D7_1337100) (Q8IDW1 1-305): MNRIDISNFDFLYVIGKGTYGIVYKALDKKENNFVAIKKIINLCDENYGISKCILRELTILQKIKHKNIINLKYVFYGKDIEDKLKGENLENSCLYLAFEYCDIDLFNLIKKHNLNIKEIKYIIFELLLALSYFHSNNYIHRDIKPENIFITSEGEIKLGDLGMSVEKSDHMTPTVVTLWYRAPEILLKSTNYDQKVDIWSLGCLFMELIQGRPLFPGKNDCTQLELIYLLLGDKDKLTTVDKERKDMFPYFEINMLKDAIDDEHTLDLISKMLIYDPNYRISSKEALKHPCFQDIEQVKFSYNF
Sequence of Calcium-dependent protein kinase 4 (Plasmodium falciparum (isolate 3D7)) (Q8IBS5 whole entry, looked up): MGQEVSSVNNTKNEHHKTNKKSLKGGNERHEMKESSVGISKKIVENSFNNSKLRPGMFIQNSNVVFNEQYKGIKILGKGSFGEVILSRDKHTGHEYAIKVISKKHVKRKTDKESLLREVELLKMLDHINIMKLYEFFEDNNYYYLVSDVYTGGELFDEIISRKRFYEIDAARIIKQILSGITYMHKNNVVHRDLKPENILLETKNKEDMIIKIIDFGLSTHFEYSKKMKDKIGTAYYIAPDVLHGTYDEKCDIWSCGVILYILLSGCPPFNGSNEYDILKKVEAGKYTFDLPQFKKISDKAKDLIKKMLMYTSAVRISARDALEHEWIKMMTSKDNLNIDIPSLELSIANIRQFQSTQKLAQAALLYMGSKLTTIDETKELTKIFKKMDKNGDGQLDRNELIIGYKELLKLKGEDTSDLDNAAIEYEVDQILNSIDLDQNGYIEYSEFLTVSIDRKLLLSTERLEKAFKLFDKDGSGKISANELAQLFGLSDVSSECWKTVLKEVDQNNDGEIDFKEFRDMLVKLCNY
Sequence of L-lactate dehydrogenase (Plasmodium falciparum (isolate CDC / Honduras)) (Q27743 whole entry, looked up): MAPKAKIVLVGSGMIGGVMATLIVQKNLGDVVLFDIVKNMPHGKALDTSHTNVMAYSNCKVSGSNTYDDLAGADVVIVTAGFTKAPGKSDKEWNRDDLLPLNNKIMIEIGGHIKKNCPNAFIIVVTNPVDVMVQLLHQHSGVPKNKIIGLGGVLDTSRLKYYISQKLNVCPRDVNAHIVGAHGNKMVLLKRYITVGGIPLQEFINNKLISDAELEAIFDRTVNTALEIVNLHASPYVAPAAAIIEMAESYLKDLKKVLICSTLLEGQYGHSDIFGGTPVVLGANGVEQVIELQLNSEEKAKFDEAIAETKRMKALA

For `COc1ccc(-c2cncc3ccc(C(=O)NCc4ccncc4)nc23)cc1`, the growth inhibition in assay [1] was 98% (active); in assay [4], 100% (active). In addition, the figures for the inhibition in assay [2] and in assay [3] were 25% and 0%, respectively. For the same compound, the result in assay [5], in assay [6], in assay [7] and in assay [8] was inactive.
For `O=c1c(Br)ccccc1Br`, the growth inhibition in assay [1] was 41%; in assay [4], 94% (active). Also, the results for the inhibition in assay [2] and in assay [3] were 98% (active) and 0%, respectively. Besides, the outcome in assay [5], in assay [6], in assay [7] and in assay [8] was inactive.
On to `Cc1nc(N2CCC(C)CC2)c2c3c(sc2n1)CCCC3`, for which the growth inhibition was 39% in assay [1] and 93% (active) in assay [4]. The inhibition in assay [2] is 13%; in assay [3], 1%. Also, the outcome in assay [5], in assay [6], in assay [7] and in assay [8] was inactive.
With `CCn1c(-c2nonc2N)nc2cnc(Oc3cccc(NC(=O)c4ccc(OCCN5CCCCC5)cc4)c3)cc21`, the growth inhibition was 7% in assay [1] and 98% (active) in assay [4]. The inhibition was 16% in assay [2] and -1% in assay [3]. For the same compound, the result in assay [5], in assay [6], in assay [7] and in assay [8] was inactive.
On to `COc1ccc(CNC2CCN(C)CC2)cc1-c1ccc(S(=O)(=O)NC2CCC2)c(F)c1`, for which the growth inhibition in assay [1] is 97% (active); in assay [4], 101% (active). Further, the figures for the inhibition in assay [2] and in assay [3] were 96% (active) and 7%, respectively. For the same compound, the result in assay [5], in assay [6], in assay [7] and in assay [8] was inactive.
As for `CCNC(=O)Nc1ccc(N(C)c2ccnc(NC3CC3)n2)cc1`, the growth inhibition in assay [1] was 80% (active); in assay [4] it was 100% (active). The results for the inhibition in assay [2] and in assay [3] were 21% and -5%, respectively. For the same compound, the result in assay [5], in assay [6], in assay [7] and in assay [8] was inactive.
Turning to `CC(=O)Nc1ncc(C(=O)Nc2cccc(-c3ccc(-c4nc5ccc(C(F)(F)F)cc5[nH]4)s3)c2)s1`, the growth inhibition in assay [1] was 99% (active); in assay [4] it was 101% (active). The inhibition in assay [2] is 90% (active); in assay [3], 5%. Besides, the outcome in assay [5], in assay [6], in assay [7] and in assay [8] was inactive.
Regarding `Cc1noc(-c2ccccc2)c1NC(=O)N1CCN(CCCCCCNC(=O)/C=C/c2ccc(Cl)c(Cl)c2)CC1`, the growth inhibition in assay [1] is 1%; in assay [4] it was 95% (active). Further, the inhibition in assay [2] is 6%; in assay [3] it was 2%. Further, the result in assay [5], in assay [6], in assay [7] and in assay [8] was inactive.
Consider `COc1cc(Cc2cnc(N)nc2N)ccc1OCc1ccc(-c2ccccc2C#N)cc1`, for which the growth inhibition is 3% in assay [1] and 93% (active) in assay [4]. Besides, the inhibition in assay [2] is 32%; in assay [3], 6%. For the same compound, the result in assay [5], in assay [6], in assay [7] and in assay [8] was inactive.
In the case of `Cc1cc(N[C@@H](Cc2ccccc2)C(=O)Nc2ccccc2)nc(NCCN2CCCC2)n1`, the results for the growth inhibition in assay [1] and in assay [4] were -5% and 94% (active), respectively. For the same compound, the values for the inhibition in assay [2] and in assay [3] were 8% and 0%, respectively. In addition, the outcome in assay [5], in assay [6], in assay [7] and in assay [8] was inactive.
As to `Oc1ccc2[nH]cc(C3CCN(CCCCCCCCCN4CCC(c5c[nH]c6ccc(O)cc56)CC4)CC3)c2c1`, the growth inhibition in assay [1] was 2%; in assay [4], 101% (active). Besides, the inhibition in assay [2] was 22%; in assay [3] it was -5%. For the same compound, the outcome in assay [5], in assay [6], in assay [7] and in assay [8] was inactive.
In the case of `N#Cc1ccc(-c2ccc(C(=O)NCCCCN3CCC(c4ccc5c(c4OCc4ccncc4)CCCC5)CC3)cc2)cc1`, the growth inhibition is 57% (active) in assay [1] and 81% (active) in assay [4]. In addition, the values for the inhibition in assay [2] and in assay [3] were 41% and 1%, respectively. Moreover, the outcome in assay [5], in assay [6], in assay [7] and in assay [8] was inactive.
As to `O=C(Nc1ccnc(N2C[C@H]3C[C@@H]2CN3Cc2cccc(O)c2)c1)c1ccc(F)cc1`, the growth inhibition in assay [1] is 0%; in assay [4], 92% (active). The inhibition in assay [2] was 2%; in assay [3] it was 4%. Moreover, the result in assay [5], in assay [6], in assay [7] and in assay [8] was inactive.
Consider `Nc1nc(N)c2cc(C#Cc3ccc(-c4ccccc4)cc3)ccc2n1`, for which the growth inhibition was 3% in assay [1] and 94% (active) in assay [4]. For the same compound, the figures for the inhibition in assay [2] and in assay [3] were 20% and 0%, respectively. The result in assay [5], in assay [6], in assay [7] and in assay [8] was inactive.
`COc1ccc(CN(C)CCCCc2ccc(NC(=O)COc3cccc4sc5ccccc5c(=O)c34)cc2)cc1OC`: the growth inhibition in assay [1] was 84% (active); in assay [4], 100% (active). Besides, the values for the inhibition in assay [2] and in assay [3] were 26% and -1%, respectively. For the same compound, the outcome in assay [5], in assay [6], in assay [7] and in assay [8] was inactive.
Take `CCCCCCNC(=O)C1Cc2c([nH]c3ccc(F)cc23)C2(CCN(Cc3ccccc3)CC2)N1` (centres undefined): the growth inhibition was 39% in assay [1] and 97% (active) in assay [4]. Besides, the inhibition in assay [2] is 11%; in assay [3], -1%. Besides, the outcome in assay [5], in assay [6], in assay [7] and in assay [8] was inactive.
Consider `COc1cccc2cc(C(=O)N[C@@H](CC(C)C)C(=O)N[C@H](/C=N/NC(=O)Cc3cccnc3)CCc3ccccc3)oc12`, for which the growth inhibition in assay [1] was 54% (active); in assay [4], 82% (active). In addition, the inhibition in assay [2] was 6%; in assay [3], 2%. Besides, the result in assay [5], in assay [6], in assay [7] and in assay [8] was inactive.
Take `CCc1cc(N2CCN(c3ccccc3F)CC2)nc(SCc2ccc(C(=O)NC3CC3)o2)n1`: the values for the growth inhibition in assay [1] and in assay [4] were 94% (active) and 90% (active), respectively. The inhibition in assay [2] is 9%; in assay [3] it was 1%. The outcome in assay [5], in assay [6], in assay [7] and in assay [8] was inactive.
